From PubChem BioAssay (NCI)
This is part of a sample that, as a whole, favours compounds with a hit. Of some 83,000 tested, about 20% had one in any assay.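 Cell lines were cultured in 96-well plates, exposed to a single compound concentration, and assessed for percent growth 48 hours later.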 A number with no mark means an inactive call. Active and inactive are the calls of the source. Rule for the calls: active = growth percent below 10; inactive = the rest.

How the values were obtained:
Experiment in all cases: NCI-60 one-dose screen, 48 h (100 = growth as untreated, 0 = no growth, -100 = all killed)
Conditions in all cases: 10 µM unless noted
[1] = test system: SR leukemia
[2] = test system: RPMI-8226 leukemia
[3] = test system: OVCAR-8 ovarian
[4] = test system: OVCAR-5 ovarian
[5] = test system: OVCAR-4 ovarian
[6] = test system: SK-OV-3 ovarian
[7] = test system: IGROV1 ovarian
[8] = test system: OVCAR-3 ovarian
[9] = test system: HS 578T breast
[10] = test system: NCI/ADR-RES ovarian

CC(=O)N1N=C(c2ccc(Cl)cc2)CC1c1cn(-c2ccccc2)nc1-c1ccc([N+](=O)[O-])cc1 (stereo not given)
growth [1]: 120%
growth [2]: 101%
growth [3]: 102%
growth [4]: 94%
growth [5]: 85.6%
growth [6]: 96.5%
growth [7]: 122%
growth [8]: 106%
growth [9]: 125%
growth [10]: 135%

COc1cc(Cn2ccc3c2-c2oncc2CC3)cc(OC)c1
growth [1]: 24.1%
growth [2]: 35.2%
growth [3]: 49%
growth [4]: 57%
growth [5]: 61.7%
growth [6]: 24.6%
growth [7]: 26.2%
growth [8]: 4.85% (active)
growth [9]: 32.4%
growth [10]: -13.9% (active)

C=CCSc1nnc(COc2ccc3c(C)c(Cc4ccccc4)c(=O)oc3c2C)o1
growth [1]: 77.7%
growth [2]: 99.9%
growth [3]: 97.6%
growth [4]: 104%
growth [5]: 96.1%
growth [6]: 108%
growth [7]: 112%
growth [8]: 108%
growth [9]: 94.5%

CCCOC(=O)c1c(C)n(C)c2scc[n+]12
growth [1]: 13.6%
growth [2]: 54.8%
growth [3]: 72.8%
growth [4]: 75.1%
growth [5]: 73.8%
growth [6]: 93.9%
growth [7]: 15.9%
growth [8]: 71.2%
growth [9]: 77.6%

O=C(CBr)OCc1ccc([N+](=O)[O-])o1
growth [1]: 88.1%
growth [2]: 86.3%
growth [3]: 96.9%
growth [4]: 101%
growth [5]: 77.9%
growth [6]: 105%
growth [7]: 10.5%
growth [8]: 104%
growth [9]: 106%

C=CCNC(=S)NNc1ccc([N+](=O)[O-])cn1
growth [1]: 98.3%
growth [2]: 101%
growth [3]: 111%
growth [4]: 95.6%
growth [5]: -92.2% (active)
growth [6]: 104%
growth [7]: 102%
growth [8]: 98.7%
growth [9]: 105%

COC(=O)C(N)CC(C)C (stereo not given)
growth [1]: 86.4%
growth [2]: 99.2%
growth [3]: 101%
growth [4]: 108%
growth [5]: 111%
growth [6]: 111%
growth [7]: 115%
growth [8]: 109%
growth [9]: 111%

COc1ccc(CN2C(=O)/C(=C\C(=O)c3ccc(OCCN4CCCC4)cc3)c3ccccc32)cc1
growth [1]: -14.2% (active)
growth [2]: -4.7% (active)
growth [3]: 86.5%
growth [4]: 77.6%
growth [5]: 60.4%
growth [6]: 101%
growth [7]: 81.4%
growth [8]: 49.6%
growth [9]: 84.2%

O=c1oc2ccc3ccccc3c2cc1-c1ccnc2[nH]c(=S)[nH]c(=O)c12
growth [1]: 82.7%
growth [2]: 89.1%
growth [3]: 99.8%
growth [4]: 112%
growth [5]: 117%
growth [6]: 93.1%
growth [7]: 104%
growth [8]: 107%
growth [9]: 107%

COc1ccc(-c2nc(SCC(C)C)nc(Nc3ccc([N+](=O)[O-])cc3)c2C#N)cc1
growth [1]: 54.4%
growth [2]: 93.9%
growth [3]: 93.4%
growth [4]: 106%
growth [5]: 37.5%
growth [6]: 99.2%
growth [7]: 94.3%
growth [8]: 81.5%
growth [9]: 90.4%

O=C(O)c1ccc(-c2nn(-c3ccc(C(=O)O)cc3)cc2CNc2ccc(Br)cc2)cc1
growth [1]: 107%
growth [2]: 108%
growth [3]: 104%
growth [4]: 102%
growth [5]: 104%
growth [6]: 102%
growth [7]: 115%
growth [8]: 104%
growth [9]: 107%
growth [10]: 112%

O=c1c(N=Nc2nccs2)c(-c2ccccc2)[nH]n1-c1nc(-c2ccccc2)cs1
growth [1]: 33.4%
growth [2]: 16.1%
growth [3]: 28.1%
growth [4]: 98.9%
growth [5]: 39.5%
growth [6]: 23.5%
growth [7]: 44.2%
growth [8]: 31.6%
growth [9]: 38.4%

Oc1ccccc1/C=N/N=C\c1ccccc1Cl
growth [1]: 82.4%
growth [2]: 102%
growth [3]: 95.2%
growth [4]: 115%
growth [5]: 93.4%
growth [6]: 96%
growth [7]: 70.3%
growth [8]: 84.1%
growth [9]: 105%
growth [10]: 95.2%

O=C(Nc1ccc(-n2cc(-c3ccncc3)c(-c3ccc(Cl)c(O)c3)n2)cc1)c1ccc(Cl)c(C(F)(F)F)c1
growth [1]: -13.4% (active)
growth [2]: -42.7% (active)
growth [3]: -1.91% (active)
growth [4]: 52.6%
growth [5]: 40.6%
growth [6]: 14.4%
growth [7]: 27.5%
growth [8]: -24.9% (active)
growth [9]: -53.7% (active)

CC(=O)N1CCN(CCNC(=O)n2cc(-c3ccncc3)c(-c3cc(O)cc(Cl)c3)n2)CC1
growth [1]: 16.7%
growth [2]: 44.9%
growth [3]: 66%
growth [4]: 110%
growth [5]: 116%
growth [6]: 101%
growth [7]: 76.2%
growth [8]: 102%
growth [9]: 91.9%
growth [10]: 101%

O=C(O)c1ccc(Br)nc1
growth [1]: 95.9%
growth [2]: 98.7%
growth [3]: 98.3%
growth [4]: 86.1%
growth [5]: 98.6%
growth [6]: 92.3%
growth [7]: 107%
growth [8]: 102%
growth [9]: 102%
growth [10]: 102%

CC(C)(C)c1ccc([I+]c2ccc(C(C)(C)C)cc2)cc1
growth [1]: 5.64% (active)
growth [2]: -19.9% (active)
growth [3]: 7.15% (active)
growth [4]: 49.6%
growth [5]: 18.3%
growth [6]: 30.3%
growth [7]: 20.9%
growth [8]: 2.92% (active)
growth [9]: 29.1%

C=CC1CN2CCC1CC2C(O)c1ccnc2ccc(OC)cc12 (stereo not given)
growth [1]: 113%
growth [2]: 108%
growth [3]: 88.4%
growth [4]: 93.1%
growth [5]: 102%
growth [6]: 93.9%
growth [7]: -5.34% (active)
growth [8]: 105%
growth [9]: 99.9%
growth [10]: 107%

COC(=O)C(Cc1cnc[nH]1)N1CC(=O)N2[C@@H](c3ccccc3)SC[C@H]2C1=O (stereo not given in full)
growth [1]: 106%
growth [2]: 105%
growth [3]: 98.4%
growth [4]: 103%
growth [5]: 111%
growth [6]: 115%
growth [7]: 116%
growth [8]: 111%
growth [9]: 106%

COC(=O)c1ccc2[nH]c(O)c(C(=Nc3ccc(N(C)C(=O)CN4CCN(C)CC4)cc3)c3ccc([N+](=O)[O-])cc3)c2c1
growth [1]: 5.48% (active)
growth [2]: 31%
growth [3]: 37%
growth [4]: 94.3%
growth [5]: 46.9%
growth [6]: 22.5%
growth [7]: 19.1%
growth [8]: 53.6%
growth [9]: 27.6%

CC[C@H](Nc1ncnc2nc[nH]c12)c1nc2cccc(NCc3ccc(C(=O)NO)nc3)c2c(=O)n1-c1ccccc1
growth [1]: 11.6%
growth [2]: 6.61% (active)
growth [3]: 36.9%
growth [4]: 84.9%
growth [5]: 70.4%
growth [6]: 80.8%
growth [7]: 30.9%
growth [8]: 41.5%
growth [9]: 13.8%
growth [10]: 106%

CC(O)CN(CCO)CCN(CCO)CC(C)O (stereo not given)
growth [1]: 89.2%
growth [2]: 102%
growth [3]: 106%
growth [4]: 99.7%
growth [5]: 109%
growth [6]: 114%
growth [7]: 115%
growth [8]: 112%
growth [9]: 108%

O=C1Nc2c(c(=O)n(-c3ccccc3)c3ccccc23)C(c2ccc(Cl)cc2)N1 (stereo not given)
growth [1]: 77.8%
growth [2]: 90.5%
growth [3]: 82.4%
growth [4]: 101%
growth [5]: 105%
growth [6]: 89.8%
growth [7]: 84%
growth [8]: 106%
growth [9]: 70.2%

COC(=O)c1ccc2[nH]c(O)c(C(=Nc3ccc(N(C)C(=O)CN4CCN(C)CC4)cc3)c3cccc(OC)c3)c2c1
growth [1]: -3.85% (active)
growth [2]: 4.7% (active)
growth [3]: 23.7%
growth [4]: 33.8%
growth [5]: 25.4%
growth [6]: -0.652% (active)
growth [7]: 1.75% (active)
growth [8]: 10.5%
growth [9]: 6.7% (active)
growth [10]: 99.5%

COc1cc(NC(C)CCCN)c2nccc(C)c2c1OC (stereo not given)
growth [1]: 69.4%
growth [2]: 65.7%
growth [3]: 98.2%
growth [4]: 91.8%
growth [5]: 29%
growth [6]: 96.1%
growth [7]: 92.8%
growth [8]: 44.4%
growth [9]: 87.3%
growth [10]: 98.2%

O=C(C(=O)N1CCOCC1)c1ccc(O[C@H]2O[C@H](CO)[C@@H](O)[C@H](O)[C@@H]2O)cc1
growth [1]: 94.6%
growth [2]: 96.8%
growth [3]: 109%
growth [4]: 98.6%
growth [5]: 105%
growth [6]: 106%
growth [7]: 106%
growth [8]: 121%
growth [9]: 183%
growth [10]: 105%
